{"source": "PubChem BioAssay (Tox21)", "note": "Unmarked numbers belong to inactive results. Calls follow the shape of the dose curve; as a rule, active = well fitted curve in the direction sought with a large enough effect in the repeat runs; inconclusive = weak or mixed curves; inactive = flat fitted curve, though single readings scatter. % is scaled to controls: 0 for no effect and ±100 for the full control effect.", "data": [{"experiment": "qHTS assay to test for compound auto fluorescence at 535 nm (green) in HEK293 cells (AID 720680)", "settings": "green autofluorescence 485/535 nm; series mostly up to 91.3 µM; fluorescence, % of fluorescein: at the top concentration", "values": [{"smiles": "O=C1CCCCC1C1CCCCC1", "note": "(centres undefined)", "fluorescence, % of fluorescein": "0.015%"}, {"smiles": "CCC(=O)c1ccc2c(c1)N(CCCN(C)C)c1ccccc1S2", "fluorescence, % of fluorescein": "0.001% [at 46 µM]"}, {"smiles": "CN(C)CCOc1ccccc1Cc1ccccc1", "fluorescence, % of fluorescein": "-0.299% [at 46 µM]"}, {"smiles": "CCOc1ccc(NS(=O)(=O)c2ccc(N)cc2)nn1", "fluorescence, % of fluorescein": "-0.014% [at 46 µM]"}, {"smiles": "Cn1cnc2c(F)c(Nc3ccc(Br)cc3Cl)c(C(=O)NOCCO)cc21", "fluorescence, % of fluorescein": "-0.0821% [at 46 µM]"}, {"smiles": "CCCCCCCCCCCCCCCCOP(=O)([O-])OCC[N+](C)(C)C", "fluorescence, % of fluorescein": "0.0402% [at 46 µM]"}, {"smiles": "CCN(CCCc1ccccc1)CCCc1ccccc1", "fluorescence, % of fluorescein": "0.159% [at 18.6 µM]"}, {"smiles": "CCCCCCCCCCCCOCCOS(=O)(=O)O", "fluorescence, % of fluorescein": "0.0356%"}, {"smiles": "CCNCCO", "fluorescence, % of fluorescein": "0.0022%"}, {"smiles": "O=C(CC(=O)C(F)(F)F)c1ccccc1", "fluorescence, % of fluorescein": "0.0265% [at 95.7 µM]"}, {"smiles": "CCCCCCCOC(=O)CCC", "fluorescence, % of fluorescein": "0.0283%"}, {"smiles": "O=[N+]([O-])c1nccn1CO[C@@H](CO)[C@H](O)CO", "fluorescence, % of fluorescein": "-0.125% [at 46 µM]"}, {"smiles": "CCCCNc1ccc(C(=O)OCCN(CC)CC)cc1", "fluorescence, % of fluorescein": "-0.0115% [at 46 µM]"}, {"smiles": "C[C@@H]1CN(c2c(F)c(F)c3c(=O)c(C(=O)O)cn(C4CC4)c3c2F)C[C@H](C)N1", "fluorescence, % of fluorescein": "-0.046% [at 46 µM]"}]}]}
